IDE exosite inh = exo-site inhibitors of human insulin-degrading enzyme; AID 1259349; purified IDE, FL-6b probe fluorescence polarization; stronger effect = lower value; z-score at 20 µM; actives 6.3% (n = 17,000); P14735;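 active = z-score of -3 or lower, meaning strong loss of probe binding signal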;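 note: His-tagged human IDE residues 42-1019 made in E. coli with 30 nM FL-6b probe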
Target sequence (P14735 42-1019 limits assumed): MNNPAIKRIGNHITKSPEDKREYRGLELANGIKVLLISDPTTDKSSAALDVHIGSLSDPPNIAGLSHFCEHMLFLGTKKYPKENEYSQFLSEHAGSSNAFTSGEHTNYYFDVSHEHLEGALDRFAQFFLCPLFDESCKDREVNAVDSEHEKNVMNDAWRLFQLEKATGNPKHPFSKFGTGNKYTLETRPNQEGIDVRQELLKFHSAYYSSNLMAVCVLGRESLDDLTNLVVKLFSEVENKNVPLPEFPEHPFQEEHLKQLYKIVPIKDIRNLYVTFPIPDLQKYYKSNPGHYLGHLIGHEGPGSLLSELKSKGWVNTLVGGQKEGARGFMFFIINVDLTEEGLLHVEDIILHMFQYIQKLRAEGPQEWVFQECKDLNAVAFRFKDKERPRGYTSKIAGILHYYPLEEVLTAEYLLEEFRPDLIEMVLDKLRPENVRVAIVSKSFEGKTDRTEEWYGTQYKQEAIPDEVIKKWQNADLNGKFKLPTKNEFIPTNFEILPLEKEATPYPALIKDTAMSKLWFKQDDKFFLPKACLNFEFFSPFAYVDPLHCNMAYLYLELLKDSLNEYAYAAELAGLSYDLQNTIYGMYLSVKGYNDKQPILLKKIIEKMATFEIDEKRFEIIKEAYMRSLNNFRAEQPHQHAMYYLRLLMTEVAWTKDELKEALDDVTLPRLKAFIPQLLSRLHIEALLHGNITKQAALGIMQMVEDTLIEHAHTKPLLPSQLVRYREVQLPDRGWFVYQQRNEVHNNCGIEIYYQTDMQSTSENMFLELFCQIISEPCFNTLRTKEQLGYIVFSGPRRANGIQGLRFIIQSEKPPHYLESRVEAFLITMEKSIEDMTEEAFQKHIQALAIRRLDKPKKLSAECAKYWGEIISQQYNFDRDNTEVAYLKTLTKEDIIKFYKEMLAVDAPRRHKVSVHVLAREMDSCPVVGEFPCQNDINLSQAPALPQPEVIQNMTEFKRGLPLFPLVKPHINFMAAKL
The depositor's hits bear a star. The sample as a whole holds a higher share of hits than the screen did.

SMILES	IDE exosite inh
COc1cccc(-c2ccc([C@H]3[C@@H](C#N)N(C(=O)Cc4ccncc4)[C@@H]3CO)cc2)c1	-3.76*
Cc1ccc(-c2ccc([C@@H]3[C@@H](CO)N4C(=O)CN(C(=O)Nc5cccc(F)c5)C[C@@H]34)cc2)cc1	2.75
OC[C@H]1Nc2ccc(-c3cccc(F)c3)cc2[C@@H]2[C@H]1CCN2Cc1ccc(F)cc1	1.25
CC(C)C#Cc1ccc([C@H]2[C@H](CO)N3C(=O)CN(C(=O)c4ccc5c(c4)OCO5)C[C@@H]23)cc1	-1.34
O=C(c1cnccn1)N1CC(=O)N2[C@H](CO)[C@H](c3ccc(C#CCc4ccccc4)cc3)[C@@H]2C1	-0.917
COc1cccc(-c2ccc([C@H]3[C@H](CO)N4C(=O)CN(C(=O)CN5CCOCC5)C[C@@H]34)cc2)c1	-3.36*
O=C(c1ccccc1F)N1CC(=O)N2[C@@H](CO)[C@@H](c3ccc(-c4cccnc4)cc3)[C@@H]2C1	-1.36
OC[C@@H]1[C@@H](c2ccc(/C=C/c3ccccc3)cc2)[C@@H]2CN(Cc3ccncc3)CCCCN12	-4.98*
COc1ccc(C#Cc2ccc3c(c2)[C@H]2[C@H](CCN2S(=O)(=O)c2ccccc2C)[C@H](CO)N3C)cc1	0.141
O=C(Nc1ccccc1F)N1CC(=O)N2[C@H](CO)[C@H](c3ccc(-c4ccccc4)cc3)[C@@H]2C1	-0.514
CCN1CC(=O)N2[C@H](CO)[C@H](c3ccc(Br)cc3)[C@@H]2C1	0.806
Cc1ccc(-c2ccc([C@H]3[C@H]4CN(C(=O)Cc5ccccn5)CC(=O)N4[C@H]3CO)cc2)cc1	-2.05
C[C@@H]1CN([C@@H](C)CO)C(=O)c2cc(NC(=O)Nc3cccc4ccccc34)ccc2O[C@@H](C)CCCCO[C@@H]1CN(C)S(=O)(=O)c1cn(C)cn1	-3.93*
CN(C)CC(=O)N1CC(=O)N2[C@@H](CO)[C@H](c3ccc(/C=C/c4ccccc4)cc3)[C@@H]2C1	-4.17*
C[C@@H]1CN([C@@H](C)CO)C(=O)c2ccccc2-c2ccccc2CO[C@@H]1CN(C)C(=O)[C@H](Cc1ccccc1)N(C)C	0.727
CC(=O)N1CC2(C1)[C@H](c1ccccc1)[C@@H](CO)N2Cc1ccccc1	0.435
Cc1cccc(-c2ccc([C@H]3[C@@H](CO)N4CCCCN(C(=O)c5cccnc5)C[C@H]34)cc2)c1	-17*
Cc1ccccc1-c1ccc([C@@H]2[C@@H](CO)N3C(=O)CN(C(=O)c4ccc(F)cc4)C[C@H]23)cc1	-0.119
CCC(=O)N1CC(=O)N2[C@H](C1)[C@@H](c1ccc(C#Cc3cccnc3)cc1)[C@@H]2CO	-1.02
CCCC#Cc1ccc([C@H]2[C@@H](CO)N3CCCCN(CC4CCOCC4)C[C@H]23)cc1	1.48
Cc1noc(C)c1NC(=O)N[C@H]1C=C[C@H](CC(=O)Nc2ccc(-c3ccccc3)cc2)O[C@H]1CO	-0.58
O=C(Cc1ccccc1)N1CC(=O)N2[C@H](CO)[C@H](c3ccc(C#CCc4ccccc4)cc3)[C@H]2C1	-4.34*
C/C=C/c1ccc([C@H]2[C@@H](CO)N(C(C)=O)[C@@H]2CN(CCC)C(=O)C2CCC2)cc1	2.69
O=S(=O)(c1cccc(F)c1)N1[C@@H]2CNC[C@H]1C2c1ccc(-c2ccccc2F)cc1 (stereo partly drawn)	-1.07
COc1ccccc1-c1ccc([C@@H]2[C@H](CO)N3CCCCN(C(=O)c4ccncc4)C[C@@H]23)cc1	-13.1*
SMILES	IDE exosite inh
O=C(C[C@@H]1CC[C@@H]2[C@H](COC[C@H](O)CN2CCc2ccccc2)O1)NCCCN1CCOCC1	0.543
O=C(c1cnccn1)N1CC(=O)N2[C@H](C1)[C@@H](c1ccc(-c3ccc(F)cc3)cc1)[C@@H]2CO	4.35
COc1ccc(NC(=O)N(C)C[C@@H]2OCc3ccccc3-c3ccccc3C(=O)N([C@@H](C)CO)C[C@H]2C)c(OC)c1	-0.302
C/C=C/c1ccc([C@H]2[C@@H](CO)N(C(=O)COC)[C@@H]2CNC(=O)CC)cc1	3.71
CCCC#Cc1ccc2c(c1)O[C@@H](CN(C)Cc1ccccn1)[C@H](C)CN([C@H](C)CO)S2(=O)=O	-1.78
COc1ccc(-c2ccc([C@H]3[C@@H](CO)N4C(=O)CN(C(=O)c5ccccc5)C[C@@H]34)cc2)cc1	-0.33
N#C[C@@H]1[C@@H](c2ccc(-c3ccncc3)cc2)[C@@H](CO)N1C(=O)C1CCCCC1	4.91
COc1ccccc1-c1ccc([C@H]2[C@@H](CO)N(C(=O)C3CCC3)[C@H]2C#N)cc1	-2.3
CCCNC(=O)N1CCC2(CC1)CN(C(=O)CC1CC1)[C@@H](CO)c1c2c2ccc(OC)cc2n1C	-1.09
O=C(C[C@H]1C=C[C@@H](NC(=O)c2ccncc2)[C@H](CO)O1)NCC1CC1	0.147
COc1ccc(-c2ccc([C@H]3[C@@H](C#N)N(C(=O)C4CCCC4)[C@@H]3CO)cc2)cc1	3.25
Cc1ccc(-c2ccc([C@H]3[C@H](CO)N4C(=O)CN(C(=O)CN5CCOCC5)C[C@@H]34)cc2)cc1	0.804
CCCN1C[C@H](C)[C@H](OC)CN(C)C(=O)c2cc(NC(=O)C3CCC3)ccc2OC[C@@H]1C	-0.264
COCC(=O)Nc1ccc2c(c1)[C@@H]1C[C@H](CC(=O)N3CCOCC3)O[C@H](CO)[C@@H]1O2	0.422
COc1cccc(-c2ccccc2[C@H]2[C@@H](CO)N(C(=O)Cc3ccccc3)[C@H]2C#N)c1	0.948
O=C(NC[C@@H]1[C@H](c2ccccc2)[C@@H](CO)N1C(=O)Cc1ccncc1)C1CCC1	-0.97
CCCC#Cc1ccc([C@@H]2[C@@H](CO)N3C(=O)CN(C(=O)c4ccccn4)C[C@@H]23)cc1	-0.344
O=C(NC1CCCC1)N1CC(=O)N2[C@H](CO)[C@H](c3ccc(-c4ccncc4)cc3)[C@@H]2C1	0.541
Cc1ccccc1-c1ccc([C@H]2[C@H](CO)N3CCCCN(C(=O)CN4CCOCC4)C[C@@H]23)cc1	-3.72*
O=C(C1CCCCC1)N1CC(=O)N2[C@H](C1)[C@@H](c1ccc(C#CCc3ccccc3)cc1)[C@@H]2CO	1.71
N#C[C@H]1[C@@H](c2ccc(-c3ccncc3)cc2)[C@@H](CO)N1C(=O)Cc1ccccc1	1.12
O=C(C[C@@H]1CC[C@H](NC(=O)c2cccnc2)[C@H](CO)O1)NCc1ccc(Cl)c(Cl)c1	0.463
O=C(c1ccncc1)N1C[C@H]2[C@@H](c3ccccc31)[C@H](CO)N2C(=O)CN1CCOCC1	0.799
CC(=O)N1CCCCN2[C@H](CO)[C@H](c3ccc(C#Cc4ccccc4F)cc3)[C@@H]2C1	-4.93*
CS(=O)(=O)N1[C@H](C#N)[C@@H](c2ccccc2-c2ccccc2F)[C@H]1CO	-0.136
SMILES	IDE exosite inh
O=C(Cc1cccnc1)N1CC(=O)N2[C@H](CO)[C@@H](c3ccc(-c4cccc(F)c4)cc3)[C@@H]2C1	-3.37*
O=C(C1CCCCC1)N1CC(=O)N2[C@H](C1)[C@H](c1ccc(-c3cccnc3)cc1)[C@@H]2CO	-0.00311
CN1[C@@H]2c3ccc(-c4ccncc4)c(=O)n3C[C@H]1[C@H](CO)[C@H]2C(=O)N1CCC(Cc2ccccc2)CC1	-0.361
COc1ccc(-c2ccc([C@@H]3[C@@H](CO)N(C(=O)C4CCOCC4)[C@H]3C#N)cc2)cc1	-1.03
CS(=O)(=O)N1CC(=O)N2[C@H](C1)[C@@H](c1ccc(C#Cc3ccccc3)cc1)[C@@H]2CO	-1.9
O=C(c1cccc(F)c1)N1CC(=O)N2[C@H](CO)[C@H](c3ccc(-c4ccccc4F)cc3)[C@H]2C1	-4.76*

High-throughput results from PubChem BioAssay.
